# Assay results as given in PubChem BioAssay (NCATS).
# Results filed as inconclusive are left out. Where a call stands in place of a potency, no number is given. Calls of active or inactive are those of the source. The call rests on the fitted dose curve; in most records, active means well fitted curve in the direction sought with a large enough effect; inconclusive means small, poorly fitted or top-dose-only effect, or another doubt; inactive means no such curve, though single readings can be large or run the other way.
# Assay: KB-8-5-11 P-gp reporter qHTS against the NCATS DSHEA and TCM libraries (AID 1919977)
# Conditions: KB-8-5-11 cells; series mostly up to 26.1 µM
# Text: Assay Development and Screening Technology Laboratory (ADST)
# National Center for Advancing Translational Sciences (NCATS), Rockville, MD
# National Institute of Health (NIH), Bethesda, Maryland
# Dietary Supplements and Natural Products have minor oversight of their safety and efficacy. We assembled a collection of Dietary Supplements and Natural Products (DSNP) as well as Traditional Chinese Medicinal (TCM) Plant extracts, which were screened against an in vitro panel of assays, including a liver cytochrome p450 enzyme panel, CAR/PXR signaling pathways, and P-gp transporter assays, to assess their activity. This pipeline facilitated the interrogation of Natural Product-Drug Interaction (NaPDI) through prominent metabolizing pathways. In addition, we compared the activity profiles of the DSNP/TCM substances with those of an approved drug collection. Many of the approved drugs have well-annotated mechanisms of action (MOA) while the MOAs for most of the DSNP and TCM samples remain unknown. Based on the premise that compounds with similar activity profiles tend to share similar targets or MOA, we clustered the library activity profiles to identify overlap with the NCATS Pharmaceutical Collection to predict the MOAs of the DSNP/TCM substances. Overall, we highlight four significant bioactivity profiles (measured by p-values) as examples of this prediction. To assess broad cytotoxicity, we employed screening against a HepG2 cell line. In addition, transporter-mediated drug interactions are utilized in the characterization of DDIs using a P-glycoprotein (P-gp) assays. To profile potential P-gp activity, a differential cell viability was measured against two cell lines: a parental KB-3-1 human cervical adenocarcinoma cell line and the drug-resistant subline KB-8-5-11 that overexpresses P-gp.
# To this end, we profiled both collections for potential CAR and/or PXR activity, employing a previously published 1536-well qHTS assay.
# [1] Lee TD, et al. A High-Throughput Screen of a Library of Therapeutics Identifies Cytotoxic Substrates of P-glycoprotein. Mol Pharmacol. Nov 2019;96(5):629-640. doi:10.1124/mol.119.115964
# PROTOCOL TABLE (as described by Inglese J, Shamu CE and Guy RK. 2007)
# SEQUENCE No. (e.g., 1, 2, 3, etc.); PARAMETER (e.g., Cells, Incubation, Reagent, etc.); VALUE; DESCRIPTION.
# 1; Cells; 5 uL; KB-8-5-11 cells, white solid-bottom tissue treated Greiner plate.
# 2; Incubation; 4 hrs; 37C, 95% humidity, 5% CO2.
# 3; Compounds and control; 23 nL; Kalypsis pin tool (Wako USA) equipped with a 1536-well pin head to transfer to the assay plates.
# 4; Incubation; 72 hrs; 37C, 95% humidity, 5% CO2.
# 5; Reagent; 2.5 uL; CellTiter-Glo.
# 6; Centrifuge; 1000 RPM; 15 seconds.
# 7; Incubation; 30 min; room temperature.
# 8; Read; Luminescence; ViewLux plate reader.
# NOTES (numbers refer to Sequence numbers above)
# 1. P-gp-overexpressing subline KB-8-5-11 were maintained in DMEM (Thermofisher catalog #11965) with 10% FBS and 1% penicillin/streptomycin at 37C in 5% CO2. For KB-8-5-11 cells, colchicine was added to the medium at a concentration of 100 ng/ml (after initial cell attachment). For the screen, assay medium was identical to culture medium except for KB-8-5-11, where colchicine was excluded from the medium. Briefly, 5 uL of cells at 1 x 10^5 cells/mL (500 cells/well) were dispensed into a 1536-well white solid-bottom tissue treated plate (Greiner Bio-One) using a Multidrop Combi dispenser.
# 2. Plates were incubated at 37C, 95% humidity, 5% CO2 for ~4 hours to allow for cell attachment.
# 3. Compounds and intraplate control (Bortezomib; final concentration range 228 pM - 7.5 uM) were transferred (16 nL) via pintool (Wako Automation), for a final concentration of 15.6 nM - 30.0 uM (most substances).
# 4. Plates were incubated for ~72 hours at 37C, 95% humidity, 5% CO2.
# 5. Plates were then dispensed with 2.5 uL of CellTiter-Glo.
# 6. The assay plates were centrifuged for 15 seconds at 1,000 RPM's.
# 7. The plates were incubated for 30-minute at room temperature.
# 8. […]
row,SMILES,Potency
1,CC/C=C\C/C=C\C/C=C\CCCCCCCC(=O)O,inactive
2,CC(C)=CCC[C@](C)(O[C@@H]1O[C@H](CO)[C@@H](O)[C@H](O)[C@H]1O)[C@H]1CC[C@]2(C)[C@@H]1[C@H](O)C[C@@H]1[C@@]3(C)CC[C@H](O[C@@H]4O[C@H](CO)[C@@H](O)[C@H](O)[C@H]4O[C@@H]4O[C@H](CO)[C@@H](O)[C@H](O)[C@H]4O)C(C)(C)[C@@H]3CC[C@]12C,inactive
3,O=c1ccc2ccc(O)cc2o1,inactive
4,CCCCCCCCC[C@@H](O)CC(=O)CCc1ccc(O)c(OC)c1,inactive
5,CC12CC3(O)OC(O1)C1(COC(=O)c4ccc(O)cc4)C3CC21OC1OC(CO)C(O)C(O)C1O (stereo not given),inactive
6,C[C@@H]1CC[C@]2(C)CC[C@]3(C)C(=CC(=O)C4[C@@]5(C)CC[C@@H](O)[C@](C)(C(=O)O)C5CC[C@]43C)C2[C@H]1C (stereo not given in full),inactive
7,CCCCCCCCCCCC(=O)O,inactive
8,CCCCCCCC/C=C\CCCCCCCCCCCCCC(=O)O,inactive
9,O=C(O)CC(O)(C(=O)O)C(O)C(=O)O (stereo not given),inactive
10,CCCCCCCCCCCCCCCCCCCCCC(=O)O,inactive
11,CCCCCCC/C=C/C(=O)CCc1ccc(O)c(OC)c1,inactive
12,CC1=CCC(C(C)(C)O)CC1 (stereo not given),inactive
13,N#CC(O[C@@H]1O[C@H](CO[C@@H]2O[C@H](CO)[C@@H](O)[C@H](O)[C@H]2O)[C@@H](O)[C@H](O)[C@H]1O)c1ccccc1 (stereo not given in full),inactive
14,OCC=Cc1ccccc1,inactive
15,OC[C@H]1O[C@@H](OC[C@H]2O[C@@H](OC/C=C/c3ccccc3)[C@H](O)[C@@H](O)[C@@H]2O)[C@@H](O)[C@@H]1O,inactive
16,COc1ccc(C(=O)O)cc1,inactive
17,Oc1cc(O)c2c(c1)OC(c1ccc(O)c(O)c1)C(O)C2 (stereo not given),inactive
18,C=C1[C@H]2CC[C@H](C(=O)O)[C@@]23CC[C@H](C3)C1(C)C,inactive
19,COc1ccc2c(c1O)-c1c(OC)c(OC)cc3c1[C@H](C2)N(C)CC3,inactive
20,CC(C)=CCC[C@](C)(O[C@@H]1O[C@H](CO)[C@@H](O)[C@H](O)[C@H]1O)[C@H]1CC[C@]2(C)[C@@H]1[C@H](O)C[C@@H]1[C@@]3(C)CC[C@H](O)C(C)(C)[C@@H]3[C@@H](O[C@@H]3O[C@H](CO)[C@@H](O)[C@H](O)[C@H]3O)C[C@]12C,inactive

row,SMILES,Potency
1,CC(C)=CCC/C(C)=C/C=C/C(C)=C/C=C/C(C)=C/C=C/C=C(C)/C=C/C=C(C)/C=C/C=C(\C)CCC=C(C)C,inactive
2,C=C1CC/C=C(/C)CC[C@@H]2[C@@H]1CC2(C)C,inactive
3,CCCCCCCC/C=C\CCCCCCCCCCCC(=O)O,inactive
4,CCCCCCCC/C=C/CCCCCCCC(=O)O,inactive
5,O=S(=O)(O)O,inactive
6,C=C(C)[C@H]1CC=C(C)CC1,inactive
7,O=Cc1ccccc1O,inactive
8,CC(C)=CCC[C@](C)(O[C@@H]1O[C@H](CO)[C@@H](O)[C@H](O)[C@H]1O)[C@H]1CC[C@]2(C)[C@@H]1[C@H](O)C[C@@H]1[C@@]3(C)CC[C@H](O)C(C)(C)[C@@H]3[C@@H](O[C@@H]3O[C@H](CO)[C@@H](O)[C@H](O)[C@H]3O[C@@H]3O[C@@H](C)[C@H](O)[C@@H](O)[C@H]3O)C[C@]12C,inactive
9,O=C(O)CC(O)(CC(=O)O)C(=O)O,inactive
10,O=C(O[C@@H]1Cc2c(O)cc(O)cc2O[C@@H]1c1ccc(O)c(O)c1)c1cc(O)c(O)c(O)c1,inactive
11,C=C1C[C@@]23CC[C@H]4[C@](C)(CCC[C@]4(C)C(=O)O[C@@H]4O[C@H](CO)[C@@H](O)[C@H](O)[C@H]4O)[C@@H]2CC[C@]1(O[C@H]1O[C@@H](CO)[C@H](O)[C@@H](O)[C@@H]1O)C3,inactive
12,CC1=C2[C@H]([C@@H](C)CC[C@@H]2/C=C(\C)C(=O)O)[C@@H](O)C1,inactive
13,O=C(/C=C/c1ccc(O)c(O)c1)O[C@@H]1CC(C(=O)O)=C[C@@H](O)[C@H]1O,inactive
14,CC(C)=CCCC(C)(OC1OC(COC2OC(CO)C(O)C2O)C(O)C(O)C1O)C1CCC2(C)C1C(O)CC1C3(C)CCC(OC4OC(CO)C(O)C(O)C4OC4OC(CO)C(O)C(O)C4O)C(C)(C)C3CCC12C (stereo not given),inactive
15,CC[C@H](CC[C@@H](C)[C@H]1CC[C@H]2[C@@H]3CC=C4C[C@@H](O)CC[C@]4(C)[C@H]3CC[C@]12C)C(C)C,inactive
16,COC1=C(OC)C(=O)C(C/C=C(\C)CC/C=C(\C)CC/C=C(\C)CC/C=C(\C)CC/C=C(\C)CC/C=C(\C)CC/C=C(\C)CC/C=C(\C)CC/C=C(\C)CCC=C(C)C)=C(C)C1=O,inactive
17,Cc1ccc(C(C)C)cc1,inactive
18,COc1ccc(/C=C/c2cc(OC)cc(=O)o2)cc1,inactive
19,CCCCCCCC/C=C/CCCCCCCCCC(=O)O,inactive
20,CC1CC[C@]2(C(=O)O)CC[C@]3(C(=O)O)C(=CCC4[C@@]5(C)CC[C@H](OC6OC(C)C(O)C(OC7OC(CO)C(O)C(O)C7O)C6O)C(C)(C)C5CC[C@]43C)C2C1C (stereo not given in full),inactive
